Records with an inconclusive call do not appear. Calls of active or inactive are those of the source. Unless noted, calls come from the whole dose curve; as a rule, active = well fitted curve in the direction sought with a large enough effect; inconclusive = small, poorly fitted or top-dose-only effect, or another doubt; inactive = no such curve, though single readings can be large; an effect the other way counts as inactive or inconclusive.
How the values were obtained:
[1] = Cellular Toxicity (caspase-3) N2a (AID 665);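 note: compound exposure lasted 16 h at 37 °C before readout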
Summary of the method: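 Mouse N2a neuroblastoma cells (1500/well) were treated with compounds for 16 h at 37 °C, then caspase-3/7 activity was read by Caspase-Glo luminescence after 1 h at room temperature. Data were normalized to DMSO and 10 uM staurosporine; AC50 from Hill fits.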

[2] = Cellular Toxicity (caspase-3) NIH 3T3 (AID 666);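 note: caspase signal read after 16 h compound exposure; 0% = DMSO basal and 100% = 100 µM tamoxifen stimulation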
Summary of the method: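 Mouse NIH 3T3 fibroblasts (1000 cells/well) were treated with compound for 16 hr at 37°C in complete medium; caspase-3/7 activity was read by Caspase-Glo luminescence. Normalized to DMSO and 100 uM tamoxifen; AC50 from Hill fits.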

[3] = Cellular Toxicity (caspase-3) Renal Proximal Tubule (AID 667);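 note: cells exposed to compound for 16 hours at 37 °C before detection; 0% = DMSO basal and 100% = 10 µM staurosporine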
Summary of the method: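 AC50 derived by standard Hill fit of concentration-response data, normalized between DMSO basal and 10 uM staurosporine as 100% stimulation. Cells: primary rat kidney proximal tubule, 16 h treatment at 37 °C.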

[4] = Confirmation and Secondary Assay for Modulators of Hemoglobin Beta Chain Splicing at IVS2 654 locus (AID 910);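 note: HeLa cells stably carrying EGFP split by mutant beta-globin IVS2-654 intron; % of control where 0% means no effect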
Summary of the method: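 HeLa cells stably expressing EGFP interrupted by β-globin IVS2-654 intron, seeded overnight in Opti-MEM/2% FCS, then treated 2 days at 37 °C. Restored splicing read as total peak GFP intensity per well by laser scanning cytometry (488 nm excitation, 500–520 nm emission); 500 nM antisense PNA as control.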

[5] = Cell Viability - LYMP2-001 (AID 921);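 note: series mostly up to about 92 µM; cells exposed to compound for 24 h at 37 °C; 0% = DMSO only and full inhibition = tetraoctylammonium bromide control wells; nearly all actives have a fitted effect of over 70% in size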
Summary of the method: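 Steps: seed 2500 lymphoblastoid cells/well; 5 hr, 37 C; add compound; 24 hr, 37 C; CellTiter-Glo reagent, 30 min room temperature; read luminescence. Concentration-response modeled by Hill equation for AC50.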

[6] = Confirmation and Secondary Assay for Modulators of Hemoglobin Beta Chain Splicing at IVS2 705 locus (AID 930);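 note: HeLa cells stably expressing the EGFP-705 splicing reporter; series mostly up to about 46 µM; % of control where 0% means no effect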
Summary of the method: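 HeLa cells stably carrying EGFP interrupted by mutant beta-globin IVS2-705 intron (CMV-driven) were seeded at 500 cells/well, treated next day with compound for 2 days at 37C; corrected splicing restores EGFP, read as total peak GFP intensity per well.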

[7] = MultiTox-Fluor Cytotoxicity Assay - LYMP1-001 - Dead Cells (AID 946);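 note: 0% = DMSO and 100% = tetraoctylammonium bromide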
Summary of the method: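 AC50 from Hill fit of concentration-response; data normalized to DMSO (basal) and 15 uM tetraoctylammonium bromide (100%). LYMP1-001 lymphoblastoid cells, 2500/well, 16 hr compound at 37 C; dead-cell protease fluorescence, Ex/Em 485/520.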

[8] = MultiTox-Fluor Cytotoxicity Assay - LYMP1-001 - Live Cells (AID 947);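 note: 0% = DMSO only and full inhibition = tetraoctylammonium bromide control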
[9] = Cell Viability - LYMP1-002 - Assay at 16 hr (AID 948);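 note: 0% = DMSO alone and full effect = 92 µM tetraoctylammonium bromide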
Summary of the method: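 Seed 2500 LYMP1-002 cells per well in complete medium and hold 5 hr at 37 C. Add compound across a concentration series and incubate 16 hr at 37 C. Add CellTiter-Glo, wait 30 min at room temperature, read luminescence.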

[10] = biological target: Cytochrome P450 3A4 (Homo sapiens) (UniProt P08684); assay: qHTS Assay for Inhibitors and Substrates of Cytochrome P450 3A4 (AID 884); note: series mostly up to about 57 µM; % is set by controls: 0 for no effect and ±100 for the full control effect; nearly all actives have a fitted effect of over 50% in size
Summary of the method: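 20 nM human CYP3A4 with 25 uM Luciferin-PPXE (at KM) in 200 mM KPO4, preincubated 10 min with compound; NADPH regeneration started a 60 min RT reaction. Luciferin detected by luminescence, normalized to 57 uM ketoconazole as full inhibition.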

[11] = biological target: Guanine nucleotide-binding protein G(i) subunit alpha-1 (Homo sapiens) (UniProt P63096); assay: qHTS Assay for Inhibitors of RGS12 GoLoco Motif Activity (Green Fluorophore) (AID 879);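 note: 0% = labeled peptide with Gαi1 and full inhibition = labeled peptide alone without protein; negative values mean loss of peptide binding seen as reduced polarization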
Summary of the method: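 Fluorescence polarization assay: 50 nM Gαi1 with 10 nM FITC-labeled RGS12 GoLoco peptide in 10 mM Tris pH 7.5, 150 mM NaCl, 0.1 mM GDP, 0.05% NP40, 10 min at room temperature with compound.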

[12] = qHTS Assay for Identification of Small Molecule Agonists for Thrombopoietin (TPO) Signaling Pathway (AID 917); note: % is set by controls: 0 for no effect and ±100 for the full control effect
Summary of the method: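 Luminescence from a Glycoprotein IIb promoter–driven luciferase reporter served as read-out in murine Ba/F3 cells carrying the human TPO receptor. Cells, deprived of IL-3 overnight, received compounds with 26 pM TPO and were incubated 24 hrs at 37 C.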

[13] = biological target: Muscarinic acetylcholine receptor M1 (Rattus norvegicus) (UniProt P08482); assay: qHTS Assay for Antagonists of Acetylcholine Muscarinic M1 Receptor: Kinetic Measurement of Intracellular Calcium Response (AID 943);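 note: Fluo-4 calcium signal as peak divided by basal fluorescence over 4 min; series mostly up to about 35 µM; nearly all actives have a fitted effect of over 75% in size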
Summary of the method: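 CHO cells stably expressing rat M1 were loaded with no-wash Fluo-4 dye for 1 h at 37C, pre-incubated 10 min with compound, then challenged with EC80 carbachol (100 nM final); kinetic calcium read 4 min, peak/basal ratio.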

[14] = biological target: Muscarinic acetylcholine receptor M1 (Rattus norvegicus) (UniProt P08482); assay: qHTS Assay for Antagonists of Acetylcholine Muscarinic M1 Receptor: Measurement of IP-One Response (AID 944); note: nearly all actives have a fitted effect of over 75% in size
Summary of the method: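 CHO cells expressing rat M1 receptor, recovered overnight, were pre-incubated 10 min with compound, then stimulated 30 min with carbachol at EC80 (200 nM) in LiCl-containing buffer, pH 7.4. IP1 accumulation was read by HTRF (620/665 nm).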

[15] = biological target: Pyruvate kinase (Leishmania mexicana) (UniProt Q27686); assay: qHTS Validation Assay for Inhibitors of Leishmania Mexicana Pyruvate Kinase (AID 945);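 note: 0% = DMSO only neutral control wells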
Summary of the method: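 LmPYK E451W 0.2 nM; 0.5 mM PEP, 0.1 mM ADP, 7 mM MgCl2, 50 mM KCl, imidazole pH 7.2, 0.01% Tween 20, 0.05% BSA; 1 h RT; PKLight luminescence; DMSO-normalized.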

[16] = biological target: Cytochrome P450 3A4 (Homo sapiens) (UniProt P08684); assay: qHTS Assay for Activators of Cytochrome P450 3A4 (AID 885); note: nearly all actives have a fitted effect of over 65% in size
Summary of the method: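 20nM CYP3A4 + 25uM Luciferin-PPXE (=KM), 200mM KPO4; cpd 10 min RT; NADPH regen, 60 min RT; stop w/ detection buffer, 20 min; luminescence. Normalized to 57 uM ketoconazole.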

[17] = biological target: Cytochrome P450 2C9 (Homo sapiens) (UniProt P11712); assay: qHTS Assay for Inhibitors and Substrates of Cytochrome P450 2C9 (AID 883); note: % is set by controls: 0 for no effect and ±100 for the full control effect; nearly all actives have a fitted effect of over 60% in size
Summary of the method: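 10nM CYP2C9 + 100uM Luciferin-H (=KM), 25mM KPO4; cpd 10 min 37C; NADPH regen, 60 min 37C; stop/detect with P450 Glo-Buffer 20 min; luminescence. Norm. to 57uM sulphaphenazole as full inhibition.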

[18] = biological target: Cytochrome P450 2C19 (Homo sapiens) (UniProt P33261); assay: qHTS Assay for Inhibitors and Substrates of Cytochrome P450 2C19 (AID 899); note: nearly all actives have a fitted effect of over 60% in size; note: potency is the fitted concentration of half-maximal effect
Summary of the method: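 Luminescent read-out of luciferin formed from Luciferin-H EGE (10uM, equal to KM). Enzyme 5nM in 50mM KPO4; compound added, 10 min at 37C, then NADPH regenerating system for 60 min at 37C. Full inhibition defined by 57uM ketoconazole.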

[19] = biological target: Cytochrome P450 2D6 (Homo sapiens) (UniProt P10635); assay: qHTS Assay for Inhibitors and Substrates of Cytochrome P450 2D6 (AID 891); note: potency is the fitted concentration of half-maximal effect; nearly all actives have a fitted effect of over 60% in size
Summary of the method: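 Human CYP2D6 (5 nM) with 30 uM Luciferin-ME EGE (at Km) in 100 mM KPO4, compound preincubated 10 min, then NADPH regeneration system for 60 min at room temperature. Luciferin read by luminescence; normalized to 1.43 uM quinidine.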

[20] = qHTS Assay for Identification of Small Molecule Agonists for Hypoxia Response Element Signaling Pathway (AID 914; active = well fitted activation curve with a large enough effect in the signal ratio, with a control signal flat, not every such curve was filed as active; the % refers to the signal ratio; note: % of control where 0% means no effect); settings: ME-180 HRE-bla reporter, beta-lactamase ratio, CoCl2, 17 h; stronger effect = higher value
Summary of the method: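 ME-180 cells carrying an HRE-driven beta-lactamase reporter were treated with compounds in a titration series plus an EC50 level of CoCl2 for 17 h at 37 degrees Celsius; CCF4 readout as the 460nm/530nm ratio gave AC50 values.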

Sequence of Cytochrome P450 2D6 (Homo sapiens) (P10635 whole entry, looked up): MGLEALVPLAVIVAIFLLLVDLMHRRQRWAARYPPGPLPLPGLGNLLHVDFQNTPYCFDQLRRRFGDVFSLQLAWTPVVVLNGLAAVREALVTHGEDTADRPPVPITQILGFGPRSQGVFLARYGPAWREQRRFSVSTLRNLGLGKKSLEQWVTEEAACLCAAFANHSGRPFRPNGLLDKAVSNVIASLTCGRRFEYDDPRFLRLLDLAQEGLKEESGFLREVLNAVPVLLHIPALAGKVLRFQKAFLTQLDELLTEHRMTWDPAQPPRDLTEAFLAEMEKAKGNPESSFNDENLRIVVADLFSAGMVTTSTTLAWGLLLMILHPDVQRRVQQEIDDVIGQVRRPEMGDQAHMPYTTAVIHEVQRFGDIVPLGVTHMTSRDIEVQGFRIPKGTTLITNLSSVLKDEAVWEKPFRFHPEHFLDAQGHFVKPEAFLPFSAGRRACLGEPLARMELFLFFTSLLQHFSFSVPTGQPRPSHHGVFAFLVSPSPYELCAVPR
Sequence of Cytochrome P450 2C19 (Homo sapiens) (P33261 whole entry, looked up): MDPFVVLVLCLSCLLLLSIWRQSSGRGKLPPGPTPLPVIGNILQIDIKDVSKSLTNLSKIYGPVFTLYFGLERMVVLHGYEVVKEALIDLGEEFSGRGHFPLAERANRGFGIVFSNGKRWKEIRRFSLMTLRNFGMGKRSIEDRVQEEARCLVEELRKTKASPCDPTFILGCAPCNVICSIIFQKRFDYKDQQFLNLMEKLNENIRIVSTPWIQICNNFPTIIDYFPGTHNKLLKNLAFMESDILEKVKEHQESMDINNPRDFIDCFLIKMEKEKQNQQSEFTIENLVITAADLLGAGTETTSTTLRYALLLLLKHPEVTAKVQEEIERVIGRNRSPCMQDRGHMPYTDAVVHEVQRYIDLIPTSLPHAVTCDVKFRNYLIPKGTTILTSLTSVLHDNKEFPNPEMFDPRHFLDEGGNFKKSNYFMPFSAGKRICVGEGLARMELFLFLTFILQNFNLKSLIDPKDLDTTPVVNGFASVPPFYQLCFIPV
Sequence of Cytochrome P450 3A4 (Homo sapiens) (P08684 whole entry, looked up): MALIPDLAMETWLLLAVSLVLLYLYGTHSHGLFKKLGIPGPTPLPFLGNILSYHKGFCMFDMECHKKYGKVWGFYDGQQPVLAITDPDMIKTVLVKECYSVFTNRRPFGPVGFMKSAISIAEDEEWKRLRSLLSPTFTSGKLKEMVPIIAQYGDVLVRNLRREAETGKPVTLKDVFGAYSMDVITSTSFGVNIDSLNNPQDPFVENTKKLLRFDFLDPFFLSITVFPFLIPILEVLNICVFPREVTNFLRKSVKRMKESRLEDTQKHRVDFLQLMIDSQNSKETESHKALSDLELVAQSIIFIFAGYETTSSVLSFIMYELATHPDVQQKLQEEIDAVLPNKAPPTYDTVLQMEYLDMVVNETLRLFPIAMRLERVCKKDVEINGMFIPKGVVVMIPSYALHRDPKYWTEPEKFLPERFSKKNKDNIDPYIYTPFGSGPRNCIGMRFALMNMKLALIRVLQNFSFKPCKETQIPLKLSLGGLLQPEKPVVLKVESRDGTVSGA
Sequence of Muscarinic acetylcholine receptor M1 (Rattus norvegicus) (P08482 whole entry, looked up): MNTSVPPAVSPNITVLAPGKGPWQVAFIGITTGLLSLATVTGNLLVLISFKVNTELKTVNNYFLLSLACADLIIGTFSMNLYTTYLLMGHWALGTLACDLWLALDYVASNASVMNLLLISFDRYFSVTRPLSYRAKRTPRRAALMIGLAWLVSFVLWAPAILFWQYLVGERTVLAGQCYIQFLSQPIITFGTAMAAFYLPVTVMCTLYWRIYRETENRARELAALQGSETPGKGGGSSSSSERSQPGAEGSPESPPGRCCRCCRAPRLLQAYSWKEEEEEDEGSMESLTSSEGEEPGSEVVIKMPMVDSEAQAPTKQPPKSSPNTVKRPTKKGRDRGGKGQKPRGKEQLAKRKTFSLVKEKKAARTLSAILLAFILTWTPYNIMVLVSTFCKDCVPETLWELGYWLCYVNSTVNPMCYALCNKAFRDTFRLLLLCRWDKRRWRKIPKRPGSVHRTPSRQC
Sequence of Pyruvate kinase (Leishmania mexicana) (Q27686 2-499 E452W): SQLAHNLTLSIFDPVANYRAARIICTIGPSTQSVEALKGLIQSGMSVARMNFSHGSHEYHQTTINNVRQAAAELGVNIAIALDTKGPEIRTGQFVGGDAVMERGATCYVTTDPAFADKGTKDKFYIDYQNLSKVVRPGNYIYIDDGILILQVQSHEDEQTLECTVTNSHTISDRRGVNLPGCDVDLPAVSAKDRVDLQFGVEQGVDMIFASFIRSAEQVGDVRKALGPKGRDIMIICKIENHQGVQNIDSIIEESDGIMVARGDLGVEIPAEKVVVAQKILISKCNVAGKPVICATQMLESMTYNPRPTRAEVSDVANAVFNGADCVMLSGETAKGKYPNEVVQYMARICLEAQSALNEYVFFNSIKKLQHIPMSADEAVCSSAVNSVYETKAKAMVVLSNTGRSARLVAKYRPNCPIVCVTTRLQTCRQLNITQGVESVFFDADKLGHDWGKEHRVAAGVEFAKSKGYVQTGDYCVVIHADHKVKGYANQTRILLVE
Sequence of Guanine nucleotide-binding protein G(i) subunit alpha-1 (Homo sapiens) (P63096 whole entry, looked up): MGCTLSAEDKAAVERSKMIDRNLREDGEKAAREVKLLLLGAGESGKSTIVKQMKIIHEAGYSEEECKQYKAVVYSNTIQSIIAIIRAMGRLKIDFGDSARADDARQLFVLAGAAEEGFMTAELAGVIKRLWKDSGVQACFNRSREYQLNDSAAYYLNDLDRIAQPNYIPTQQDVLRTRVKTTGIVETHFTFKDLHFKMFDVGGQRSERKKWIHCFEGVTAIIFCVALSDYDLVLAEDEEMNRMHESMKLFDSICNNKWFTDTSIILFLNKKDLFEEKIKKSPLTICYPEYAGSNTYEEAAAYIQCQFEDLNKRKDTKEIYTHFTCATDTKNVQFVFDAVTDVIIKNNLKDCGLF
Sequence of Cytochrome P450 2C9 (Homo sapiens) (P11712 whole entry, looked up): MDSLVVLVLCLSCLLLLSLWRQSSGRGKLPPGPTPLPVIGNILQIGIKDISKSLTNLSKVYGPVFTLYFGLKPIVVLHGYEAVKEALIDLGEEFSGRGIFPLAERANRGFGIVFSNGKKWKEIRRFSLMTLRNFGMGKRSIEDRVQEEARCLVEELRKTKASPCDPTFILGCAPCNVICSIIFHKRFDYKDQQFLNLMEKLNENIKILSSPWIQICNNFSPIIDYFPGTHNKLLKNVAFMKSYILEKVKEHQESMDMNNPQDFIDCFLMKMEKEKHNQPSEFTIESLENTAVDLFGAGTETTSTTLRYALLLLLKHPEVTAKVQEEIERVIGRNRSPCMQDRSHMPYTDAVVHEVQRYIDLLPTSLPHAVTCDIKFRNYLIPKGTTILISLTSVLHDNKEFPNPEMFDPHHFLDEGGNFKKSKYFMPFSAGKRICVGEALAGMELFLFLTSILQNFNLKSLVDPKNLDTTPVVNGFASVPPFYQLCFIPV

CCCCOC(=O)c1ccc(N)cc1
inactive: outcome [1] | outcome [2] | outcome [3] | outcome [4] | outcome [5] | outcome [6] | outcome [7] | outcome [8] | outcome [9]

Cn1c(=O)c2c(ncn2CCO)n(C)c1=O
inactive: outcome [10] | outcome [4] | outcome [6]

C=CCNC(N)=S
inactive: outcome [1] | outcome [2] | outcome [3] | outcome [10] | outcome [5] | outcome [7] | outcome [8] | outcome [9]

CCN(CC)C(=O)c1cccc(C)c1
inactive: outcome [1] | outcome [2] | outcome [3] | outcome [4] | outcome [5] | outcome [6] | outcome [7] | outcome [8] | outcome [9]

O=C(O)CCCCC1CCSS1 (centres undefined)
inactive: outcome [1] | outcome [2] | outcome [3] | outcome [10] | outcome [4] | outcome [5] | outcome [6] | outcome [7] | outcome [8] | outcome [9]

CN1C(C)(C)CCCC1(C)C
inactive: outcome [11] | outcome [4] | outcome [12] | outcome [6] | outcome [13] | outcome [14] | outcome [15]

NC(=O)CC[C@@H](N)C(=O)O
inactive: outcome [11] | outcome [12] | outcome [13] | outcome [14] | outcome [15]

O=C(O)c1ccccc1C(=O)Nc1ccc(S(=O)(=O)Nc2nccs2)cc1
inactive: outcome [10] | outcome [16] | outcome [4] | outcome [6]

CCCCCC(C)N (centres undefined)
inactive: outcome [10] | outcome [4] | outcome [6]

CCCC(O)C(CC)CO (centres undefined)
inactive: outcome [1] | outcome [2] | outcome [3] | outcome [10] | outcome [5] | outcome [7] | outcome [8] | outcome [9]

C[C@@H]1CCC[C@H](C)N1
inactive: Potency [17] | Potency [18]

O=C1C(c2[nH]c3ccccc3c2O)=Nc2ccccc21
inactive: outcome [1] | outcome [2] | outcome [3] | outcome [10] | outcome [5] | outcome [7] | outcome [8] | outcome [9]

CC(=O)Nc1ccccc1
inactive: outcome [1] | outcome [2] | outcome [3] | outcome [10] | outcome [4] | outcome [5] | outcome [6] | outcome [7] | outcome [8] | outcome [9]

CCOC(N)=O
inactive: outcome [10] | outcome [4] | outcome [6]

Cc1c(NC(C)C)c(=O)n(-c2ccccc2)n1C
inactive: outcome [10] | outcome [4] | outcome [6]

CC[N+](C)(CC)CCOC(=O)C1c2ccccc2Oc2ccccc21
active: Potency [19] 3980 nM

CC(=O)SC[C@@H](Cc1ccccc1)C(=O)NCC(=O)OCc1ccccc1
active: Potency [19] 316 nM | Potency [18] 126 nM

Cc1onc(-c2ccccc2)c1-c1ccc(S(N)(=O)=O)cc1
inactive: outcome [4] | outcome [6]

COc1ccccc1OCC(O)CO (centres undefined)
inactive: outcome [4] | outcome [6]

Cc1cc(O)cc(C)c1Cl
inactive: outcome [4] | outcome [6]

Cc1c(NC(=O)c2cccnc2)c(=O)n(-c2ccccc2)n1C
inactive: outcome [4] | outcome [6]

C[N+]1(C)CCCC(OC(=O)C(O)(c2ccccc2)c2ccccc2)C1 (centres undefined)
inactive: outcome [10] | outcome [4] | outcome [6]

CCCCC1(COC(=O)CCC(=O)O)C(=O)N(c2ccccc2)N(c2ccccc2)C1=O
inactive: outcome [4] | outcome [6]

O=C1c2ccccc2S(=O)(=O)N1CCCCN1CCN(c2ncccn2)CC1
active: Potency [18] 631 nM

COc1ccc(NS(=O)(=O)c2ccc(N)cc2)nn1
inactive: outcome [4] | outcome [6]

O=C(CCBr)N1CCN(C(=O)CCBr)CC1
inactive: outcome [4] | outcome [6]

NC(N)=NCCN1CCCCCCC1
inactive: outcome [4] | outcome [6]

CCc1cccc(CC)c1NC(=O)CN(CC(=O)O)CC(=O)O
inactive: Potency [18]

NS(=O)(=O)c1cc2c(cc1C(F)(F)F)NCNS2(=O)=O
inactive: outcome [4] | outcome [6]

Nc1ccc(C(=O)Oc2ccccc2)c(O)c1
inactive: outcome [4] | outcome [6]

CCS(=O)(=O)CCn1c([N+](=O)[O-])cnc1C
inactive: outcome [4] | outcome [6]

CC(=O)N[C@@H](CC(C)C)C(=O)O
inactive: activation [20] -5.35%

CN1CCCN=C1COC(=O)C(O)(c1ccccc1)C1CCCCC1 (centres undefined)
inactive: outcome [4] | outcome [6]

O=C(O)c1cc(=O)c2ccccc2o1
inactive: outcome [10] | outcome [4] | outcome [6]

Cc1ccsc1/C=C/C1=NCCCN1C
inactive: outcome [4] | outcome [6]

C=CCSCC1Nc2cc(Cl)c(S(N)(=O)=O)cc2S(=O)(=O)N1 (centres undefined)
inactive: outcome [16] | outcome [4] | outcome [6]

Cc1cccc(C(=O)O)c1O
inactive: outcome [10] | outcome [4] | outcome [6]

C[n+]1ccccc1/C=N/O
inactive: outcome [10] | outcome [4] | outcome [6]

COc1ccc2cc(CCC(C)=O)ccc2c1
inactive: outcome [16] | outcome [4] | outcome [6]

CNCc1ccccc1
inactive: outcome [4] | outcome [6]

CC(=O)Oc1cccc(O)c1
inactive: outcome [4] | outcome [6]

NC(=O)NC1NC(=O)NC1=O (centres undefined)
inactive: outcome [10] | outcome [4] | outcome [6]

CC(C)=CCC/C(C)=C/CO
inactive: outcome [4] | outcome [6]

Cc1cc(NC(=O)C2=C(O)c3ccccc3S(=O)(=O)N2C)no1
inactive: outcome [10] | outcome [4] | outcome [6]

O=c1[nH]cnc2nc[nH]c12
inactive: outcome [10] | outcome [4] | outcome [6]

CCN(CC)CCOC(=O)C(c1ccccc1)c1ccccc1
active: Potency [19] 5010 nM
inactive: outcome [4] | outcome [6]

OC(CCN1CCCC1)(c1ccccc1)C1CCCCC1 (centres undefined)
inactive: outcome [4] | outcome [6]

NS(=O)(=O)c1cc(C2(O)NC(=O)c3ccccc32)ccc1Cl (centres undefined)
inactive: outcome [10] | outcome [4] | outcome [6]

CC1CCc2cc(F)cc3c(=O)c(C(=O)O)cn1c23 (centres undefined)
inactive: outcome [10] | outcome [4] | outcome [6]

Cc1[nH]c(C)c(Cl)c(=O)c1Cl
inactive: outcome [10] | outcome [4] | outcome [6]

CC[N+](CC)(CC(=O)Nc1c(C)cccc1C)Cc1ccccc1
active: Potency [19] 7.9 nM

NCc1ccc(S(N)(=O)=O)cc1
inactive: outcome [4] | outcome [6]

From PubChem BioAssay (NCATS)
